About 3,200 (1.1%) of roughly 300,000 compounds were called active. What follows is part of a selection rich in actives, with near analogues and random picks from the rest. Unmarked numbers belong to inactive results.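 The calls were made as follows: active = inhibition above the campaign mean inhibition plus 3 SD (cut at about 35% in these data); inactive = the rest.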
molecular target: Glutathione S-transferase omega-1 (Homo sapiens) (UniProt P78417); assay: inhibitors of recombinant GSTO1, primary screen, counter-screen for RBBP9 inhibitor project, biochemical, fluorescence polarization (AID 1974); conditions: recombinant GSTO1, activity-based probe fluorescence polarization; at 5.96 µM; stronger effect = higher value;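 also: 0% = GSTO1-1 with DMSO and 100% = wells lacking GSTO1-1 enzyme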
Sequence (P78417 whole entry, looked up): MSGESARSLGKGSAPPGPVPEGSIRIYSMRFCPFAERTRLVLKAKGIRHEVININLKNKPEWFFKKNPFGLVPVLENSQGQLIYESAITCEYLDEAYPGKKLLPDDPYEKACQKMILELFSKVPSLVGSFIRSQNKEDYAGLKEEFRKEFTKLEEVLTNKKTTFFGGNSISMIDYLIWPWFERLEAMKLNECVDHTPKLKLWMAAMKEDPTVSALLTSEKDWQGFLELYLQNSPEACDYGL

SMILES | inhibition
O=C(Nc1cc(-c2ccccc2)nn1-c1ccccc1F)c1ccc([N+](=O)[O-])cc1 | -3.44%
CC1(C)Cc2ccccc2-c2[nH]c(=S)[nH]c(=O)c21 | 3.5%
O=[N+]([O-])c1ccc(C=Nc2ccc(Cl)cc2Cl)s1 | 38.5% (active)
CNC(C)C#Cc1ccc2sc3cc(OC)c(OC)cc3c(=O)c2c1 (stereo unspecified) | 0.59%
C#CCOCCOCCOCCNc1nc(N2CCN(C(=O)[C@H](CCCCN)n3cc(CCC(=O)O)nn3)CC2)nc(N2CCN(C(=O)[C@H](CCCCN)n3cc(CC(C)O)nn3)CC2)n1 (stereo partly specified) | 5.45%
Cc1ccc(Cn2c(=N)c(S(=O)(=O)c3ccc(C)cc3)cc3c(=O)n4ccccc4nc32)cc1 | 1.35%
CCOC(=O)N1CCN(C(=O)COc2ccc3oc4c(c3c2)CCCC4)CC1 | -0.52%
Nc1ccc2nc3c(=O)[nH]c(=S)[nH]c3nc2c1 | 53.3% (active)
O=C(CCc1[nH]c2ccccc2c1Sc1ccccc1)N(CCO)CCO | 3.25%
COc1ccc(OCCCC(=O)OC(C)C(=O)Nc2ccccc2[N+](=O)[O-])cc1 (stereo unspecified) | -0.91%
COc1ccc(C=Nc2cccc3ncccc23)cc1 | 6.91%
COc1ccc(C(C(=O)NC2CCCCC2)N(C(=O)CCl)c2ccccc2Cl)cc1 (stereo unspecified) | 38.1% (active)
Cc1ccc(NC(=O)CSc2cccc3cccnc23)c(C)c1 | 14.1%
CCC(C)Cn1c(O)cc2nn(-c3nc4ccccc4s3)c(=O)c-2c1C (stereo unspecified) | 36% (active)
COc1ccc2c(c1)C(=O)Nc1cc(Cl)ccc1N2 | 9.43%
Cc1ccc(S(=O)(=O)N2[C@@H](c3cccc(Cl)c3)C(C(=O)O)=CC[C@H]2c2ccc(Cl)c(Cl)c2)cc1 | -207%
CNC(=S)NNC(=O)c1oc2nc(-c3ccccc3)cc(-c3ccco3)c2c1N | 3.57%
COC(=O)CCCC1=CC2=C(c3ccccc3)C(=O)C(C)(OC(=O)C3CCCC3)C(=O)C2=CN1c1ccc(OC)cc1 (stereo unspecified) | 40% (active)

SMILES | inhibition
COc1cccc(N(C(=O)C2COc3ccccc3O2)C(C(=O)NC2CCCCC2)c2ccc(O)cc2)c1 (stereo unspecified) | 0.47%
Cc1ccnc(NC(=O)CNC(=O)c2ccccc2)c1 | -2.68%
CCOC(=O)N1CCC(NC(=O)CCc2ccccc2)CC1 | -0.86%
CC(C)(C)c1ccc(NC(=O)NCc2ccco2)cc1 | 3.61%
CCN1CCN(C(=O)N[C@@H](C(=O)N[C@@H]2C(=O)N3C(C(=O)O)=C(CSc4nnnn4C)CS[C@H]23)c2ccc(O)cc2)C(=O)C1=O | -2.08%
CN(C(=O)COC(=O)c1nc(Cl)ccc1Cl)C1CCS(=O)(=O)C1 (stereo unspecified) | 3.97%
Cc1ccc(N(Cc2cc3ccccc3[nH]c2=O)C(=O)c2cccs2)cc1 | 0.73%
C/C(CCC(=O)OC[C@H]1O[C@H](C#Cc2ccccc2)C=C[C@@H]1Oc1ccc(C)cc1)=N\OC[C@@H](O)[C@H]1O[C@@H]2OC(C)(C)O[C@@H]2[C@H]1O | 3.31%
CCCCn1c(N)c(N(CC(C)C)C(=O)c2cnc(C)cn2)c(=O)[nH]c1=O | -0.67%
COc1ccc(CC2c3cc(OC)c(OC)cc3CC[N+]2(C)CCC(=O)OCCCCCOC(=O)CC[N+]2(C)CCc3cc(OC)c(OC)cc3C2Cc2ccc(OC)c(OC)c2)cc1OC (stereo unspecified) | 11.1%
Cc1oc2c(c1C(=O)N1CCOCC1)C(=O)c1ccccc1C2=O | 49% (active)
CCCC1C(=O)N2C(N(C)C)=Nc3ccc(C)cc3N2C1=O (stereo unspecified) | -1.7%
Cc1cccc(C(C)C)c1NC(=O)COC(=O)C1CC(=O)N(Cc2ccccc2)C1 (stereo unspecified) | 7.97%
Cc1ccc(S(=O)(=O)Nc2nc3ccccc3nc2N2CCc3ccccc3C2)cc1 | 0.1%
CCC(C)(C)NC(=O)C1c2ccccc2Oc2ccccc21 | 3.61%
Cc1ccc(C(=O)OCC(=O)N2CC(C)CC(C)C2)cc1S(=O)(=O)N1CCCCC1 (stereo unspecified) | 1.6%
CCc1nnc(NC(=O)CSc2nc3c(c(=O)n2-c2ccccc2OC)SCC3)s1 | 35.6% (active)
O=C(Nc1nc(-c2ccco2)c(-c2ccco2)s1)c1ccco1 | 28.3%

Source: PubChem BioAssay AID1974 (The Scripps Research Institute Molecular Screening Center, 2009)
